Source: PubChem BioAssay (NCATS)
Results filed as inconclusive are left out. Where a call stands in place of a potency, no number is given. The source made the active and inactive calls. Calls follow the shape of the dose curve; as a rule, active = well fitted cell-killing curve with a large enough effect; inconclusive = small, poorly fitted or top-dose-only effect, or effect the other way; inactive = no such curve, though single readings can be large or run the other way.

assay: Quantitative High-Throughput drug screen in 47 multiple myeloma cell lines against the NCATS MIPE library collection: KMS11_JCRBsus cell viability assay (AID 1919873); settings: KMS11 myeloma viability, CellTiter-Glo ATP luminescence, 48 h; series mostly up to 45.8 µM; also: nearly all actives have a fitted effect of over 50% in size
Summary of the method: (§1)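 Viability after 48 h drug exposure was measured as ATP-dependent luminescence. Cells, 500 per well, sat at 37 °C under 5% CO2; DMSO wells set 100%, media-only wells 0%.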
Potency is read from the fitted curve at half-maximal effect.

Compound	Potency
COCCOC(=O)C1=C(C)NC2=C(C(=O)CC(c3ccccc3OC)C2)C1c1cccc(O)c1 (stereo not given)	5.26 µM (active)
O=C(OCC#CCSc1nnc(-c2cccc3ccccc23)o1)c1cc2ccccc2s1	inactive
COc1ccc2cc(-c3nc(-c4ccc(S(C)=O)cc4)[nH]c3-c3ccncc3)ccc2c1 (stereo not given)	23.5 µM (active)
C[C@]12CCC3c4ccc(O)cc4CCC3C1CCC2=O (stereo not given in full)	26.4 µM (active)
COc1ccc2cccc(CCNC(C)=O)c2c1	inactive
CC=CCC=CCCC(=O)[C@H]1O[C@@H]1C(N)=O	20.9 µM (active)
NC1CCC(Nc2nc(Nc3ccc(C(=O)N4CCCCC4)cc3)c3ncn(-c4cccc(F)c4)c3n2)CC1 (stereo not given)	inactive
CC(C)(C)C(=O)Oc1ccc2c(c1)nc(NC(=O)c1cccc([N+](=O)[O-])c1)n2CCCO	inactive
CC[C@H]1OC(=O)[C@H](C)[C@@H](O[C@H]2C[C@@](C)(OC)[C@@H](O)[C@H](C)O2)[C@H](C)[C@@H](O[C@@H]2O[C@H](C)C[C@H](N(C)C)[C@@H]2O)[C@](C)(O)C[C@@H](C)CN(C)[C@H](C)[C@@H](O)[C@]1(C)O	inactive
C[N+](C)(C)CC(=O)O	inactive
NC(=O)c1cccc(-c2cc(Nc3ccc(OC(F)(F)F)cc3)ncn2)c1	29.6 µM (active)
O=c1cc(-c2cccc3c2Sc2ccccc2S3)oc(N2CCOCC2)c1	20.9 µM (active)
C[C@H](NC(=O)c1sccc1OCc1ccc(Cl)cc1)c1ccccc1	7.43 µM (active)
CC1(C)S[C@H]2[C@H](NC(=O)[C@@H](N)c3ccc(O)cc3)C(=O)N2[C@@H]1C(=O)O	18.7 µM (active)
O=C1Nc2ccc(Cl)cc2C(C#CC2CC2)(C(F)(F)F)O1 (stereo not given)	20.9 µM (active)
COc1cccc(-c2cc(=O)c3ccccc3o2)c1N	inactive
CON=C(C(=O)N[C@@H]1C(=O)N2C(C(=O)OCOC(=O)C(C)(C)C)=C(C=Cc3scnc3C)CS[C@H]12)c1csc(N)n1	inactive
CC(C)C(=O)Oc1ccc(CO)cc1[C@H](CCN(C(C)C)C(C)C)c1ccccc1	inactive
CCOC1OC(=O)C[C@H]1NC(=O)[C@@H]1CCCN1C(=O)[C@@H](NC(=O)c1ccc(N)c(Cl)c1)C(C)(C)C (stereo not given in full)	inactive
O=C(O)c1cc(O)c2c(c1)C(=O)c1cccc(O)c1C2=O	inactive
CC(=Cc1ccccc1)C=C1SC(=S)N(CC(=O)O)C1=O	inactive
Nc1ncnc2c1ncn2[C@@H]1O[C@@H](CO)[C@H](O)[C@H]1O	inactive

assay: Quantitative High-Throughput drug screen in 47 multiple myeloma cell lines against the NCATS MIPE library collection: KMS28BM_JCRB cell viability assay (AID 1919874); settings: CellTiter-Glo ATP, 48 h; series mostly up to 45.8 µM; also: nearly all actives have a fitted effect of over 35% in size
Summary of the method: as §1

Compound	Potency
CCCCCNC(=O)N1CCC(CN(Cc2ccc(Cl)cc2)Cc2ccc([N+](=O)[O-])s2)C1 (stereo not given)	18.7 µM (active)
O=c1ccn([C@@H]2O[C@H](CO)[C@H](O)[C@H]2O)c(=O)[nH]1	inactive
O=C(OCC#CCSc1nnc(-c2cccc3ccccc23)o1)c1cc2ccccc2s1	3.32 µM (active)
C[C@]12CCC3c4ccc(O)cc4CCC3C1CCC2=O (stereo not given in full)	20.9 µM (active)
C=CCc1ccc(O)c(-c2ccc(O)c(CC=C)c2)c1	23.5 µM (active)
CC(C)(C(=O)NCC(F)(F)C(F)(F)F)C(=O)N[C@@H]1C(=O)Nc2ccccc2-c2ccccc21	inactive
Cc1ccn(-c2ccc(-c3ncco3)cc2)c(=O)c1-c1ccc2nc(N)ncc2c1	inactive
C[C@H](NC(=O)C(=O)Nc1ccccc1C(C)(C)C)C(=O)N[C@@H](CC(=O)O)C(=O)COc1c(F)c(F)cc(F)c1F	inactive
CC(C)(C)NC(=O)Nc1cccc(Nc2ncc(F)c(NC(C)(C)CO)n2)c1	inactive
COc1ccc2cccc(CCNC(C)=O)c2c1	inactive
CC=CCC=CCCC(=O)[C@H]1O[C@@H]1C(N)=O	14.8 µM (active)
NC1CCC(Nc2nc(Nc3ccc(C(=O)N4CCCCC4)cc3)c3ncn(-c4cccc(F)c4)c3n2)CC1 (stereo not given)	inactive
CC(C)(C)C(=O)Oc1ccc2c(c1)nc(NC(=O)c1cccc([N+](=O)[O-])c1)n2CCCO	inactive
CC[C@H]1OC(=O)[C@H](C)[C@@H](O[C@H]2C[C@@](C)(OC)[C@@H](O)[C@H](C)O2)[C@H](C)[C@@H](O[C@@H]2O[C@H](C)C[C@H](N(C)C)[C@@H]2O)[C@](C)(O)C[C@@H](C)CN(C)[C@H](C)[C@@H](O)[C@]1(C)O	inactive
C[N+](C)(C)CC(=O)O	inactive
CC1(C)S[C@H]2[C@H](NC(=O)[C@@H](N)c3ccc(O)cc3)C(=O)N2[C@@H]1C(=O)O	5.9 µM (active)
O=C1Nc2ccc(Cl)cc2C(C#CC2CC2)(C(F)(F)F)O1 (stereo not given)	20.9 µM (active)
CON=C(C(=O)N[C@@H]1C(=O)N2C(C(=O)OCOC(=O)C(C)(C)C)=C(C=Cc3scnc3C)CS[C@H]12)c1csc(N)n1	inactive
CC(C)C(=O)Oc1ccc(CO)cc1[C@H](CCN(C(C)C)C(C)C)c1ccccc1	inactive
COc1ccc(Cc2ccc(NC(N)=O)cc2)cc1-c1cccc(Cl)c1	13.2 µM (active)
CCOC1OC(=O)C[C@H]1NC(=O)[C@@H]1CCCN1C(=O)[C@@H](NC(=O)c1ccc(N)c(Cl)c1)C(C)(C)C (stereo not given in full)	inactive
O=C(O)c1cc(O)c2c(c1)C(=O)c1cccc(O)c1C2=O	inactive
CC(=Cc1ccccc1)C=C1SC(=S)N(CC(=O)O)C1=O	inactive
